We go through four compounds from publication PMC11062922 (Nature Chemical Biology, 2023).

Design in all cases: species or system human, MV4-11 + K-562 + COLO205 + SK-N-BE2 + OVCAR-8
The subject of assay [1] is CDC7. As to conditions: read-out: apparent Kd; compound concentrations: 100 nM and 1000 nM (sheet 'Samples'), CATDS: 8.1877579079801296E-2; n = 1.
The test system of assay [2] is CLK1. As to conditions: read-out: apparent Kd; compound concentrations: 100 nM and 1000 nM (sheet 'Samples'), CATDS: 0.173131615518303; n = 1.
The subject of assay [3] is CLK4. Conditions: read-out: apparent Kd; compound concentrations: 100 nM and 1000 nM (sheet 'Samples'), CATDS: 0.128777290310437; n = 1.
For assay [4], the system named is CSNK1A1. Conditions: read-out: apparent Kd; compound concentrations: 100 nM and 1000 nM (sheet 'Samples'), CATDS: 0.113796385521925; n = 1.
Assay [5] has as its system CSNK1D. As to conditions: read-out: apparent Kd; compound concentrations: 100 nM and 1000 nM (sheet 'Samples'), CATDS: 0.110842785331434; n = 1.
Assay [6] deals with CSNK1E. Conditions: read-out: apparent Kd; compound concentrations: 100 nM and 1000 nM (sheet 'Samples'), CATDS: 9.8087772288550895E-2; n = 1.
Assay [7] has as its system ILK. As to conditions: read-out: apparent Kd; compound concentrations: 100 nM and 1000 nM (sheet 'Samples'), CATDS: 8.2547383277030401E-2; n = 1.
Assay [8] deals with NQO1. As to conditions: read-out: apparent Kd; compound concentrations: 100 nM and 1000 nM (sheet 'Samples'), CATDS: 9.0275127229000399E-2; n = 1.
The subject of assay [9] is RIOK2. As to conditions: read-out: apparent Kd; compound concentrations: 100 nM and 1000 nM (sheet 'Samples'), CATDS: 9.8590158992526697E-2; n = 1.
The test system of assay [10] is TP53RK. As to conditions: read-out: apparent Kd, compound concentrations: 100 nM and 1000 nM (sheet 'Samples'), n = 1.
Assay [11] has as its system CDK16. Conditions: read-out: apparent Kd, compound concentrations: 100 nM and 1000 nM (sheet 'Samples'), n = 1.
Assay [12] has as its system CDK17. Conditions: read-out: apparent Kd; compound concentrations: 100 nM and 1000 nM (sheet 'Samples'), CATDS: 5.2851487986603697E-2; n = 1.
Assay [13] has as its system CDK2. As to conditions: read-out: apparent Kd; compound concentrations: 100 nM and 1000 nM (sheet 'Samples'), CATDS: 4.7813901315705599E-2; n = 1.
For assay [14], the system named is CDK6. Conditions: read-out: apparent Kd; compound concentrations: 100 nM and 1000 nM (sheet 'Samples'), CATDS: 5.8978881187618598E-2; n = 1.
Assay [15] deals with CDK9. Conditions: read-out: apparent Kd; compound concentrations: 100 nM and 1000 nM (sheet 'Samples'), CATDS: 7.0025924153680405E-2; n = 1.
The test system of assay [16] is CDKL5. Conditions: read-out: apparent Kd; compound concentrations: 100 nM and 1000 nM (sheet 'Samples'), CATDS: 0.107974532487744; n = 1.
Assay [17] relates to DYRK1A. As to conditions: read-out: apparent Kd; compound concentrations: 100 nM and 1000 nM (sheet 'Samples'), CATDS: 7.1113198150105694E-2; n = 1.
Assay [18] has as its system GSK3A. As to conditions: read-out: apparent Kd, compound concentrations: 100 nM and 1000 nM (sheet 'Samples'), n = 1.
The test system of assay [19] is GSK3B. As to conditions: read-out: apparent Kd, compound concentrations: 100 nM and 1000 nM (sheet 'Samples'), n = 1.
Assay [20] has as its system MAPK14. As to conditions: read-out: apparent Kd; compound concentrations: 100 nM and 1000 nM (sheet 'Samples'), CATDS: 5.6581371759273497E-2; n = 1.
Assay [21] relates to MAPK7. As to conditions: read-out: apparent Kd; compound concentrations: 100 nM and 1000 nM (sheet 'Samples'), CATDS: 4.4821094432651497E-2; n = 1.
Assay [22] has as its system MAPK9. Conditions: read-out: apparent Kd; compound concentrations: 100 nM and 1000 nM (sheet 'Samples'), CATDS: 4.6942214024324101E-2; n = 1.
Assay [23] has as its system MELK. Conditions: read-out: apparent Kd; compound concentrations: 100 nM and 1000 nM (sheet 'Samples'), CATDS: 4.5559662583992203E-2; n = 1.
Assay [24] has as its system NQO2. As to conditions: read-out: apparent Kd, compound concentrations: 100 nM and 1000 nM (sheet 'Samples'), n = 1.
The subject of assay [25] is PRKD2. Conditions: read-out: apparent Kd; compound concentrations: 100 nM and 1000 nM (sheet 'Samples'), CATDS: 5.0441088598544299E-2; n = 1.
Assay [26] relates to T1, DJA1.
T1 construct: gene DNAJA1
As to conditions: read-out: apparent Kd; compound concentrations: 100 nM and 1000 nM (sheet 'Samples'), CATDS: 0.17087221308304101; n = 1.

The subject of assay [27] is PDXK. Conditions: read-out: apparent Kd; compound concentrations: 100 nM and 1000 nM (sheet 'Samples'), CATDS: 0.14245217988019501; n = 1.
Assay [28] concerns CDC42. As to conditions: read-out: apparent Kd; compound concentrations:100 nM and 1000 nM (sheet 'Samples'); n = 1.
The test system of assay [29] is PIK3CB. Conditions: read-out: apparent Kd; compound concentrations:100 nM and 1000 nM (sheet 'Samples'); n = 1.
The subject of assay [30] is RAB5C. Conditions: read-out: apparent Kd; compound concentrations:100 nM and 1000 nM (sheet 'Samples'); n = 1.

Read-outs that look alike come from different tables or passages of the source.

On to `CCc1c(C)nc2sc3c(N)ncnc3c2c1C` [RO4493944-000], for which the potency estimated from few doses was 1870 nM in [1]; 453 nM in [2]; 724 nM in assay [3]; 903 nM in assay [4]; 949 nM in assay [5]; 1220 nM in assay [6]. Further, the potency estimated from few doses in assay [7] is 1830 nM; in assay [8], 1460 nM; in [9], 1200 nM; in assay [10] (CATDS: 7.7480450425825395E-2), 2190 nM.
As for `CCC(NN(C)C)=C1C(=O)Nc2ccc(C(C)=O)cc21` [BI00036838], the potency estimated from few doses is 753 nM in assay [11] (CATDS: 6.3187514520784194E-2); 1210 nM in assay [12]; 1640 nM in [13]; 895 nM in assay [14]; 590 nM in assay [15]; 233 nM in assay [16]. For the same compound, the potency estimated from few doses in assay [17] is 569 nM; in [18] (CATDS: 0.31666625502072798), 27.3 nM; in [19] (CATDS: 0.45532128509290898), 15 nM; in [20] it was 999 nM; in assay [21], 2060 nM; in assay [22], 1750 nM. Besides, the potency estimated from few doses in assay [23] is 1940 nM; in assay [24] (CATDS: 5.78366102928662E-2) it was 942 nM; in [25] it was 1390 nM; in [10] (CATDS: 4.9816696124222203E-2), 1440 nM.
Turning to `Cn1cc(C2=C(c3cccc(Br)c3)C(=O)NC2=O)c2ccccc21` [RO0317625-000], the potency estimated from few doses in [11] (CATDS: 0.11881037811930099) is 2310 nM; in assay [26], 881 nM; in assay [18] (CATDS: 0.21400406250920001) it was 574 nM; in assay [19] (CATDS: 0.248828524546996), 447 nM; in assay [24] (CATDS: 0.16613061012500299) it was 935 nM; in assay [27], 1340 nM.
Regarding `O=c1cc(N2CCOCC2)nc2n(Cc3cccc(C(F)(F)F)c3)ccn12` [GSK2297543A], the results for the potency estimated from few doses in assay [28], in assay [29] and in assay [30] were 1400 nM, 274 nM and 976 nM, respectively.
